26 compounds from PubChem BioAssay (NCATS) can be followed below.

Experiment [1] is described as follows: qHTS for Inhibitors of Plasmodium falciparum (DD2) proliferation (AID 504314).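 For activity, negative = inhibition: parasite DNA measured by SYBR Green fluorescence after red cell lysis; plate controls were DMSO vehicle for no effect and artemisinin wells for full effect.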 Note: potency is the fitted concentration of half-maximal effect. The essentials: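 SYBR Green growth assay: 72 h compound exposure of infected red cells (2.5% hematocrit, 0.3% parasitemia), then lysis and overnight dye staining, fluorescence 485/535 nm. Values scaled between DMSO and 0.29 uM artemisinin controls.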
For orientation: Quantitative high-throughput screening tests each substance at several concentrations.

Experiment [2] is described as follows: qHTS for Inhibitors of Plasmodium falciparum (GB4) proliferation (AID 504315). Note: nearly all actives have a fitted effect of over 50% in size. Note: potency is the fitted concentration of half-maximal effect. The gist of the method:
(§1)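 Parasite growth measured as SYBR Green DNA fluorescence (ex 485, em 535 nm) after overnight lysis following 72 h culture at 37 °C, 0.3% parasitemia, 2.5% hematocrit. Values normalized against DMSO and 0.29 uM artemisinin controls, with plate-stack correction.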

Experiment [3] can be described thus: qHTS for Inhibitors of Plasmodium falciparum (7G8) proliferation (AID 504316). Note: nearly all actives have a fitted effect of over 65% in size. Note: potency is the fitted concentration of half-maximal effect. The essentials: as §1
A short description of experiment [4]: qHTS for Inhibitors of Plasmodium falciparum (HB3) proliferation (AID 504318). Note: nearly all actives have a fitted effect of over 60% in size. Note: potency is the fitted concentration of half-maximal effect. The gist of the method:
as §1

A short description of experiment [5]: qHTS for Inhibitors of Plasmodium falciparum (CP250) proliferation (AID 504320).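 Note: plate controls were DMSO vehicle for no effect and 0.29 µM artemisinin control for full effect.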 The essentials: as §1
For experiment [6], the target named is Atrial natriuretic peptide receptor 1 (Homo sapiens) (UniProt P16066). The experiment in a line: Natriuretic polypeptide receptor (hNpr1) antagonism - Pilot CMLD screen (AID 1347052; calls by dose curve;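 note: HEK293 cells with hNpr1 stimulated by hNppA peptide at 0.1 nM; cGMP level read as GloSensor luciferase luminescence after agonist stimulation; series mostly up to about 9.2 µM; % is set by controls: 0 for no effect and ±100 for the full control effect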).

SMILES strings stand for the structures. Inconclusive results are not listed. Values without a mark were called inactive. The source made the active and inactive calls. Unless noted, calls come from the whole dose curve; as a rule, active = well fitted curve in the direction sought with a large enough effect; inconclusive = small, poorly fitted or top-dose-only effect, or another doubt; inactive = no such curve, though single readings can be large; an effect the other way counts as inactive or inconclusive.

Sequence of Atrial natriuretic peptide receptor 1 (Homo sapiens) (P16066 whole entry, looked up): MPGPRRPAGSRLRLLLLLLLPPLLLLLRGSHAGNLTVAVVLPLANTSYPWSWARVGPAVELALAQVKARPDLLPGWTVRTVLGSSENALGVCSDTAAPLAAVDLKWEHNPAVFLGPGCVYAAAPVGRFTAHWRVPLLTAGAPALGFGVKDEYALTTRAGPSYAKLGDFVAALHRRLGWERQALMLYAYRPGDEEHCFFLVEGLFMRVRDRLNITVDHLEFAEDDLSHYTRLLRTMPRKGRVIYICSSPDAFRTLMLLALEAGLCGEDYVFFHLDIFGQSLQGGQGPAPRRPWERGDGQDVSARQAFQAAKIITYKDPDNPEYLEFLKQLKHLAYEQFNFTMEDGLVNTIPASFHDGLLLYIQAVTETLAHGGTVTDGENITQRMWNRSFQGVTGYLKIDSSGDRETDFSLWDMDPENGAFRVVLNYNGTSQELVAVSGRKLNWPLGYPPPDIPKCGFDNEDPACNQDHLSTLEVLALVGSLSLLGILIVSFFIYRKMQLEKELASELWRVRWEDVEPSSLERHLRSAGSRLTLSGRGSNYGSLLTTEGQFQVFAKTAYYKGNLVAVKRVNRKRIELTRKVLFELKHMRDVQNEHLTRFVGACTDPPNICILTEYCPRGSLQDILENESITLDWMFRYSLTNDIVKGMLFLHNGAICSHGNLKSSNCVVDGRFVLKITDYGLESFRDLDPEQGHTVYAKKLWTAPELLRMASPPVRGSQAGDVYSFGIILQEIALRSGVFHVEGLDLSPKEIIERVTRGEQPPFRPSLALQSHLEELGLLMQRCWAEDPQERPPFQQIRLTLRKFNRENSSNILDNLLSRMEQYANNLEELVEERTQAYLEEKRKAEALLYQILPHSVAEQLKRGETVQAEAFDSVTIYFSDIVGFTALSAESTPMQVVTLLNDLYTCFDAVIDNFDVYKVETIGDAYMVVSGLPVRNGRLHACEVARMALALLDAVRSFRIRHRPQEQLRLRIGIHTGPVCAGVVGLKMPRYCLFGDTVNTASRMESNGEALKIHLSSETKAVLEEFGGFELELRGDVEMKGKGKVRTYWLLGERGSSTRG

Regarding `CCOC(=O)NN=C1C[C@@H](O)[C@@H](O)[C@@H]2[C@H]3C(=O)N(c4ccc(F)cc4F)C(=O)[C@@H]3CC[C@H]12`, the Potency entry in experiment [1], in experiment [2], in experiment [3], in experiment [4], in experiment [5] and in experiment [6] was “inactive” in each case.

As to `C=CCCN1C=C(C(=O)OCC)C(c2ccccc2)NC1=O` (stereo unspecified), the Potency entry in experiment [1], in experiment [2], in experiment [3], in experiment [4], in experiment [5] and in experiment [6] was “inactive” in each case.

For `COc1ccc2c(c1)O[C@@H](c1ccc3c(c1)OCO3)[C@H](OC(=O)N[C@H](C)C1CCCCC1)C2=O`, the Potency entry in experiment [1], in experiment [2], in experiment [3], in experiment [4], in experiment [5] and in experiment [6] was “inactive” each time.

As for `COc1cccc([C@H](O)Cn2cc(-c3ccc(CON=C(C)C)cc3)nn2)c1`, the Potency result in experiment [1], in experiment [2], in experiment [3], in experiment [4], in experiment [5] and in experiment [6] was “inactive” throughout.

For `COC(=O)CC=C[C@@H](C)[C@@H](C=NO[C@H](C)c1cn([C@@H]2COC[C@@H]2O)nn1)N[S+](=O)([O-])c1ccc(C)cc1`, the Potency result in experiment [1], in experiment [2], in experiment [3], in experiment [4], in experiment [5] and in experiment [6] was “inactive” each time.

For `C=CCOC(=O)N[C@@H](CC(C)C)C(C(=O)OC)=C(C)NCc1ccccc1`, the Potency entry in experiment [1], in experiment [2], in experiment [3], in experiment [4], in experiment [5] and in experiment [6] was “inactive” each time.

On to `CCN1C(=O)[C@@H]2[C@H]3[C@H](O)[C@H](O)CC(=NOC[C@@H](C)[C@H](OCc4ccccc4)C(C)C)[C@@H]3CC[C@H]2C1=O`, for which the Potency result in experiment [1], in experiment [2], in experiment [3], in experiment [4], in experiment [5] and in experiment [6] was “inactive” in each case.

As to `CCN1C(=O)N(C)C(c2ccccc2)C(C(C)=O)=C1C` (stereo unspecified), the Potency result in experiment [1], in experiment [2], in experiment [3], in experiment [4], in experiment [5] and in experiment [6] was “inactive” throughout.

As to `C=COCCN1C=C(C(=O)OCC)C(c2ccccc2)NC1=O` (stereo unspecified), the Potency result in experiment [1], in experiment [2], in experiment [3], in experiment [4], in experiment [5] and in experiment [6] was “inactive” throughout.

On to `O=C(OCC(F)(F)F)[C@H](O)[C@@H](O)C(=O)OCC(F)(F)F`, for which the Potency result in experiment [1], in experiment [2], in experiment [3], in experiment [4], in experiment [5] and in experiment [6] was “inactive” each time.

Turning to `CCN1C(=O)N[C@@H](c2ccccc2)[C@@H](C(=O)OC)[C@H]1C`, the Potency result in experiment [1], in experiment [2], in experiment [3], in experiment [4], in experiment [5] and in experiment [6] was “inactive” each time.

In the case of `CCOC(=O)OC[C@H]1O[C@H](c2cc(C)cc(C)c2)C=C[C@H]1OC(=O)OCC`, the Potency entry in experiment [1], in experiment [2], in experiment [3], in experiment [4], in experiment [5] and in experiment [6] was “inactive” in each case.

`COc1ccc(-c2nc3c(c4c2C[C@H](c2ccccc2)OC4)CN(S(=O)(=O)c2ccc(Cl)c4nonc24)CC3)c(C)c1`: the Potency result in experiment [1], in experiment [2], in experiment [3], in experiment [4], in experiment [5] and in experiment [6] was “inactive” throughout.

Turning to `COC(=O)C1C[C@@]23C(=NN=C(SC)C2N(C)c2ccc(OC)cc23)N1C(C)=O` (stereo partly specified), the Potency result in experiment [1], in experiment [2], in experiment [3], in experiment [4], in experiment [5] and in experiment [6] was “inactive” throughout.

As to `CC=CCCN1C=C(C(C)=O)C(c2ccccc2)NC1=O` (stereo unspecified), the Potency entry in experiment [1], in experiment [2], in experiment [3], in experiment [4], in experiment [5] and in experiment [6] was “inactive” each time.

In the case of `C=C1CN2C(=NC(c3ccccc3)C(C(=O)OC)=C2C)O1` (stereo unspecified), the Potency result in experiment [1], in experiment [2], in experiment [3], in experiment [4], in experiment [5] and in experiment [6] was “inactive” each time.

For the compound `COCCN1C(=O)NC(CCc2ccccc2)C(C(C)=O)=C1C` (stereo unspecified), the Potency entry in experiment [1], in experiment [2], in experiment [3], in experiment [4], in experiment [5] and in experiment [6] was “inactive” throughout.

Turning to `COC(=O)N[C@@H](c1ccco1)[C@]1(C(C)=O)CCCC1=O`, the Potency entry in experiment [1], in experiment [2], in experiment [3], in experiment [4], in experiment [5] and in experiment [6] was “inactive” in each case.

For the compound `CCCCC1=CC2=C(c3ccco3)C(=O)C(C)(OC(=O)c3ccc(OC)cc3)C(=O)C2=CN1C(CO)CO` (stereo unspecified), the Potency result in experiment [1], in experiment [2], in experiment [3], in experiment [4], in experiment [5] and in experiment [6] was “inactive” in each case.

In the case of `CCCCC1=CC2=C(c3ccco3)C(=O)C(C)(OC(=O)c3ccc(OC)cc3)C(=O)C2=CN1CC1CC1` (stereo unspecified), the Potency result in experiment [1], in experiment [2], in experiment [3], in experiment [4], in experiment [5] and in experiment [6] was “inactive” throughout.

With `CCCCS(=O)(=O)N1C2=NC3=C(C(=O)N(CCOC)C3=O)C3N(C)c4ccccc4[C@]23C[C@H]1CO` (stereo partly specified), the Potency entry in experiment [1], in experiment [2], in experiment [3], in experiment [4], in experiment [5] and in experiment [6] was “inactive” each time.

Turning to `COc1ccc2c(c1)[C@@]1(OCCC=C[C@@H]1C)C(=O)N2CC1CC1`, the Potency entry in experiment [1], in experiment [2], in experiment [3], in experiment [4], in experiment [5] and in experiment [6] was “inactive” each time.

Consider `COc1cc2c(cc1OC)[C@@H]1O[C@](CCCCN3C(=O)c4ccccc4C3=O)(C2)OC2=C1C(=O)c1ccccc1C2=O`, for which the Potency in experiment [1] was 1340 nM (active); in experiment [2] it was 1510 nM (active); in experiment [3] it was 1510 nM (active); in experiment [4] it was 1510 nM (active). Moreover, the Potency result in experiment [5] and in experiment [6] was “inactive” each time.

`C=C(CCN1C=C(C(=O)OCC)C(c2ccccc2)NC1=O)c1ccccc1` (stereo unspecified): the Potency result in experiment [1], in experiment [2], in experiment [3], in experiment [4], in experiment [5] and in experiment [6] was “inactive” each time.

In the case of `O=C1C[C@@H](c2ccccc2)[C@H](c2ccc(Br)cc2)O1`, the Potency result in experiment [1], in experiment [2], in experiment [3], in experiment [4], in experiment [5] and in experiment [6] was “inactive” throughout.

Turning to `CC1(OC(=O)c2cccs2)C(=O)C=C2C=C3CCCN3C=C2C1=O` (stereo unspecified), in experiment [1], the activity, negative = inhibition is -0.249% [at 1.12 µM]. The Potency result in experiment [2], in experiment [3], in experiment [4], in experiment [5] and in experiment [6] was “inactive” in each case.
